About 83,000 compounds went through this panel and 20% of them were active in at least one assay; those are over-represented in the sample as a whole.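 Interpretation: 100, growth as untreated; towards 0, rising growth inhibition; 0, no net growth; 0 to -100, cell death. Compounds scoring below 10 were considered active.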 Unmarked numbers belong to inactive results. Active and inactive are the calls of the source.

Among the test systems are DU-145 prostate; K-562 leukemia; MALME-3M melanoma; MDA-MB-231 breast; RXF 393 renal; SF-268 CNS; SF-295 CNS; SF-539 CNS; UACC-257 melanoma; M14 melanoma.
Holding throughout (assay): NCI-60 one-dose screen, 48 h (100 = growth as untreated, 0 = no growth, -100 = all killed)
Common to all, as to settings: 10 µM unless noted

Consider `COc1ccc(/C=C/c2c(C(=O)/C=C/c3ccc(F)cc3)c(C)nc3ccccc23)cc1`, for which the growth in the assay with DU-145 prostate is 35.8%; with K-562 leukemia it was 10.3%; in the assay with MALME-3M melanoma, 83.6%; with MDA-MB-231 breast, 54.8%; in the assay with RXF 393 renal it was 55.5%; in the assay on SF-268 CNS, 69.3%. For the same molecule, the growth is 62.4% with SF-295 CNS, 81.5% with SF-539 CNS, 66.6% in the assay on UACC-257 melanoma and 65% with M14 melanoma.
As for `COc1cccc(-c2nn(-c3ccccc3)cc2-c2ccnc(NCCCNC(=O)c3ccccc3)c2)c1`, the growth in the assay with DU-145 prostate was 64.7%; in the assay on K-562 leukemia, 11.2%; with MALME-3M melanoma it was 57.5%; in the assay with MDA-MB-231 breast, 45.9%; with RXF 393 renal it was 63.3%; in the assay on SF-268 CNS, 66.2%. For the same molecule, the growth was 51.5% with SF-295 CNS, 80.2% in the assay on SF-539 CNS, 40.7% with UACC-257 melanoma and 33.3% with M14 melanoma.
Take `C=CCn1c(C)nc2cc(Nc3nc(N4CCCC4)nc4ccccc34)ccc21`: the growth was 73.8% in the assay with DU-145 prostate; 1.94% (active) in the assay with K-562 leukemia; 122% in the assay on MALME-3M melanoma; 42% in the assay with MDA-MB-231 breast; 52.4% with RXF 393 renal; 86.9% with SF-268 CNS. For the same molecule, the growth was 83.7% with SF-295 CNS, 90.1% in the assay on SF-539 CNS, 115% in the assay with UACC-257 melanoma and 89.7% in the assay on M14 melanoma.
Take `Cn1c(=O)c2[nH]c(NN)nc2n(C)c1=O`: the growth in the assay with DU-145 prostate was 123%; with K-562 leukemia, 100%; in the assay with MALME-3M melanoma, 135%; with MDA-MB-231 breast it was 116%; with RXF 393 renal it was 123%; with SF-268 CNS, 108%. Moreover, the growth was 108% in the assay on SF-295 CNS, 111% in the assay on SF-539 CNS, 119% in the assay on UACC-257 melanoma and 102% in the assay on M14 melanoma.
On to `O=C1c2cccc(NCCN=Cc3cc([N+](=O)[O-])ccc3O)c2C(=O)c2c(NCCN=Cc3cc([N+](=O)[O-])ccc3O)cccc21`, for which the growth in the assay on DU-145 prostate was 67%; in the assay with K-562 leukemia, 28.6%; in the assay on MALME-3M melanoma it was 85.1%; in the assay with MDA-MB-231 breast it was 58.9%; in the assay with RXF 393 renal, 74.5%; with SF-268 CNS it was 40%. The growth in the assay on SF-295 CNS was 73%; in the assay with SF-539 CNS, 70.8%; with UACC-257 melanoma it was 104%; with M14 melanoma, 102%.
Consider `COc1ccc2c(c1)[nH]c(=O)c1c3cccnc3cn21`, for which the growth was 9.39% (active) in the assay on DU-145 prostate; 17.4% in the assay on K-562 leukemia; 62.6% in the assay with MALME-3M melanoma; 28.9% with MDA-MB-231 breast; 37% in the assay on RXF 393 renal; 27.3% in the assay with SF-268 CNS. Besides, the growth in the assay on SF-295 CNS is -6.51% (active); in the assay on SF-539 CNS, 8.85% (active); with UACC-257 melanoma, 64.5%; in the assay on M14 melanoma, 16.2%.
For `CCOC(=O)c1ccc(N2NC(=O)/C(=C/c3ccc([N+](=O)[O-])o3)C2=O)cc1`, the growth was 113% with DU-145 prostate; 114% with K-562 leukemia; 105% with MALME-3M melanoma; 133% in the assay with MDA-MB-231 breast; 44% in the assay on RXF 393 renal; 99.8% in the assay with SF-268 CNS. For the same molecule, the growth was 118% with SF-295 CNS, 108% in the assay on SF-539 CNS, 90.7% in the assay on UACC-257 melanoma and 116% in the assay on M14 melanoma.
With `COc1ccc2[nH]c(O)c(/C=c3/cc4c(c(-c5ccc(F)c(OC)c5)n3)=Nc3ccccc3-4)c2c1`, the growth is 30.3% in the assay on DU-145 prostate; 0.38% (active) in the assay with K-562 leukemia; -55.6% (active) with MALME-3M melanoma; -47.5% (active) in the assay on MDA-MB-231 breast; -75.2% (active) in the assay on RXF 393 renal; 30.3% with SF-268 CNS. Further, the growth was 104% in the assay with SF-295 CNS, 64.3% in the assay on SF-539 CNS, 103% with UACC-257 melanoma and -8.58% (active) in the assay on M14 melanoma.
Take `Cn1ccc2c(c1=O)C(=O)c1nccc3c1c-2nc1ccccc13`: the growth is -88.3% (active) in the assay with DU-145 prostate; -46.6% (active) with K-562 leukemia; 89.3% with MALME-3M melanoma; -85.5% (active) in the assay with MDA-MB-231 breast; 40.8% with RXF 393 renal; -69.2% (active) in the assay with SF-268 CNS. In addition, the growth is -66% (active) in the assay with SF-295 CNS, -28.9% (active) with SF-539 CNS, 108% in the assay with UACC-257 melanoma and 82.9% in the assay on M14 melanoma.
On to `NNC(=O)c1nc(N)n(-c2ccc(S(N)(=O)=O)cc2)n1`, for which the growth in the assay with DU-145 prostate is 92.8%; with K-562 leukemia, 96.5%; in the assay on MALME-3M melanoma it was 97.8%; in the assay with MDA-MB-231 breast it was 88.6%; in the assay with RXF 393 renal it was 110%; in the assay with SF-268 CNS it was 93.3%. The growth is 109% with SF-295 CNS, 89.2% in the assay on SF-539 CNS, 97.2% with UACC-257 melanoma and 94.4% in the assay with M14 melanoma.
For `N#CC1=C(c2ccc(Br)cc2)NC(SCC(=O)c2ccc(Br)cc2)NC1=O` (stereo not given), the growth is 108% in the assay with DU-145 prostate; 91.1% in the assay on K-562 leukemia; 105% in the assay on MALME-3M melanoma; 105% in the assay with MDA-MB-231 breast; 108% in the assay with RXF 393 renal; 98.9% in the assay with SF-268 CNS. Also, the growth with SF-295 CNS is 101%; in the assay on SF-539 CNS, 96.2%; in the assay on UACC-257 melanoma, 103%; in the assay with M14 melanoma, 100%.
`Cc1ccc(C(=O)COc2cccc(/C=C3\Oc4ccccc4C3=O)c2)cc1`: the growth in the assay with DU-145 prostate was 123%; in the assay on K-562 leukemia, 75.8%; in the assay on MALME-3M melanoma it was 106%; in the assay on MDA-MB-231 breast, 83.1%; in the assay with RXF 393 renal, 94.5%; with SF-268 CNS, 120%. For the same molecule, the growth in the assay on SF-295 CNS is 120%; with SF-539 CNS it was 103%; in the assay with UACC-257 melanoma it was 129%; with M14 melanoma, 101%.
Turning to `O=c1ccn2nc3ccccc3c2[nH]1`, the growth with DU-145 prostate was 128%; with K-562 leukemia it was 98.5%; in the assay on MALME-3M melanoma, 86.7%; in the assay on MDA-MB-231 breast it was 91.3%; with RXF 393 renal it was 123%; with SF-268 CNS, 110%. The growth in the assay on SF-295 CNS was 118%; with SF-539 CNS, 95.9%; in the assay with UACC-257 melanoma, 130%; with M14 melanoma, 98.6%.
Consider `CC1(C)CC(=O)C2=C(C1)N(c1ccc(OC(F)(F)F)cc1)C(N)=C(C#N)C2c1ccc(Cl)cc1` (stereo not given), for which the growth in the assay on DU-145 prostate is 91.3%; in the assay on K-562 leukemia, 86.5%; with MALME-3M melanoma, 85%; with MDA-MB-231 breast, 80.8%; in the assay with RXF 393 renal, 66.7%; with SF-268 CNS, 74.3%. Besides, the growth in the assay on SF-295 CNS is 81.6%; in the assay on SF-539 CNS, 82.2%; in the assay with UACC-257 melanoma, 84.1%; in the assay on M14 melanoma, 93.7%.

The record behind these values is PubChem BioAssay (NCI).
